In all, about 320,000 compounds went through this assay and about 2,100 (0.66%) were called active. Not shown: some 53% with an inconclusive outcome. Calls follow the shape of the dose curve; as a rule, active = well fitted inhibition curve with a large enough effect in the signal ratio, with a control signal flat (not every such curve was filed as active); inconclusive = small, poorly fitted or top-dose-only effect, or effect the other way, or a change in a side signal; inactive = flat fitted curve, though single readings scatter; the % refers to the signal ratio. The list comes from a sample in which actives are over-represented; it also holds similar structures and randomly drawn compounds.
experiment: qHTS Assay for Lipid Storage Modulators in Drosophila S3 Cells; settings: BODIPY lipid droplet fluorescence, 18-24 h, cells fed with added oleic acid; cell number change: measured here: cell count max response; series mostly up to 46.1 µM; lipid storage change, negative = inhibition: at the top concentration;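 as to cell number change: cells counted by Cell Tracker Red CMTPX staining in the red channel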; as to lipid storage change, negative = inhibition: % is scaled to controls: 0 for no effect and ±100 for the full control effect
Outline: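 Drosophila S3 cells got compounds at several concentrations plus oleic acid (400 uM solution). Laser-scanning cytometry with 488 nm excitation read lipid droplets at 500-530 nm and cells at 575-640 nm. Percent activity was relative to 20 uM Triacsin C.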
Potency is read from the fitted curve at half-maximal effect.

Compound	lipid storage change, negative = inhibition	cell number change [%]	outcome	Potency
COCC(=O)Nc1nc(-c2ccc(-c3ccccc3)cc2)cs1	4.79% (inactive)	7.77	–	–
COC(=O)c1cc(OC)c(OC)cc1NCC(=O)Nc1ccc(C)cc1	4.61% (inactive)	-5.98	–	–
COc1ccc(C(=O)NCC(=O)O)cc1	–	-3.91	–	16.4 µM (active)
CCCN(C(=O)/C=C/c1nc2ccccc2s1)C1CCS(=O)(=O)C1 (stereo not given)	-2.18% (inactive)	10.5	–	–
CCOC(=O)C(C(=O)OCC)N(C#N)c1nc(N(C)C)nc(N(C)C)n1	1.46% (inactive)	12.4	–	–
COc1cc2c(cc1OC)CN(C(=O)Nc1ccccc1Cl)CC2	11.9% (inactive)	-24.6	–	–
COc1ccc(/C=C/C(=O)c2ccc(Cl)cc2)c(OC)c1	–	-5.6	inactive	–
O=C(NC1CCCC1)C(c1ccsc1)N(C(=O)Cc1cccs1)c1ccc(F)cc1 (stereo not given)	-14.8% (inactive)	-21.2	–	–
CCCCn1c(-c2ccc(C(C)(C)C)cc2)nc2cc3[nH]c(=O)c(C(C)C)nc3cc21	-35.3% (inactive)	-12.9	–	–
N#Cc1ccc2c(c1)nc1ccccn12	-3.29% (inactive)	11.1	–	–
CCc1ccc(OCC(=O)Nc2ccc3c(c2)COC3=O)cc1	16% (inactive)	8.42	–	–
COc1cc(C2/C(=C(\O)c3ccc4c(c3)CC(C)O4)C(=O)C(=O)N2CC2CCCO2)cc(OC)c1OC (stereo not given)	–	-16	–	1.3 µM (active)
O=C(O)CCC(=O)N1CCc2cc(S(=O)(=O)NCc3ccc(Cl)cc3)ccc21	–	–	inactive	–
N#C/C(=C/c1ccc(-c2ccccc2)o1)c1nc(-c2cccs2)cs1	–	20.9	–	5.8 µM (active)
Cc1ccc(NC(=O)CNC(=O)c2ccc(Br)o2)nc1	-5.59% (inactive)	–	–	–
CCCn1c(=O)c2sccc2n2c(CCCC(=O)NC3CCN(Cc4ccccc4)CC3)nnc12	–	6.65	inactive	–
O=C(Nc1nnc(C2CC2)s1)c1cccc(S(=O)(=O)N2CC(c3ccccc3)CC2=O)c1 (stereo not given)	14.3% [at 9.22 µM] (inactive)	–	–	–
Cc1cc(=O)n2[nH]nnc2n1	-9.73% (inactive)	-0.264	–	–
Cc1ccc(Cn2nnnc2CN2CCC(O)(c3cccnc3)CC2)cc1	14.9% (inactive)	1.82	–	–
COc1ccccc1NC(=O)C(C)NS(=O)(=O)c1ccc(Cl)cc1 (stereo not given)	–	10.9	–	6.51 µM (active)
COc1ccc(CCNC(=O)Cn2cnc3c(nnn3Cc3ccc(C)cc3)c2=O)cc1OC	5.48% (inactive)	-15.1	–	–
Cc1cc(-c2ccc(C)c(S(=O)(=O)N3CC(=O)Nc4ccccc43)c2)on1	–	3.36	–	1.03 µM (active)
CC(C)NC(=O)C(OC(=O)c1ccccc1)C(OC(=O)c1ccccc1)C(=O)O (stereo not given)	7.13% (inactive)	7.86	–	–

Compound	lipid storage change, negative = inhibition	cell number change [%]	outcome	Potency
Cc1cc(C(=O)N2CCN(S(=O)(=O)c3ccccc3)CC2)c(C)o1	–	15.7	inactive	–
O=C(CSc1ccc(Cl)cc1)Nn1cnnc1	–	7.58	–	16.4 µM (active)
O=C(C1=C(O)C(=O)N(CCN2CCOCC2)C1c1ccc(F)cc1)c1cccs1 (stereo not given)	–	-5.07	–	18.4 µM (active)
COc1ccccc1OCCNC(=O)c1cc(=O)[nH]c2ccccc12	8.99% (inactive)	13.3	–	–
C[C@H](NC(=O)CCn1nnc2ccccc2c1=O)C(=O)O	9.98% (inactive)	-17.6	–	–
O=C(OCc1nnc(-c2ccccc2)o1)c1cc(S(=O)(=O)N2CCOCC2)ccc1F	14.7% (inactive)	-16.6	–	–
COc1ccc(S(N)(=O)=O)cc1-c1nnc2c3ccccc3c(C)nn12	-0.656% (inactive)	-15.7	–	–
CC(C)(C)NC(=O)C(c1ccc(F)cc1)N(Cc1ccco1)C(=O)c1csnn1 (stereo not given)	13.7% (inactive)	-0.0921	–	–
CC(C)(C)N(Cc1ccccc1)C(=O)COC(=O)c1ccc(Br)o1	15.1% (inactive)	-7.45	–	–
CC(C)CC(=O)NC1(C(F)(F)F)C(=O)Nc2c1c(=O)n(C)c(=O)n2C (stereo not given)	–	2.2	–	3.66 µM (active)
C/C(=N\NC(=O)CCC(=O)Nc1ccc(C)c(C)c1)C1CC1	–	18.1	–	6.51 µM (active)
Cc1ccc(S(=O)(=O)N(C)/N=C/c2ccc(N(C)C)cc2)cc1	7.16% (inactive)	12.7	–	–
CCCCCCN1C2=NCCCN2c2ccccc21	0.312% (inactive)	-6.55	–	–
O=C(CSc1ccc(Cl)cc1)Nc1ncccn1	-22.8% (inactive)	8.97	–	–
Cc1sc(NC(=O)/C=C/c2ccco2)c(C(=O)O)c1C	-1.31% (inactive)	4.19	–	–
O=S(=O)(Nc1cccc(Cl)c1)c1ccc(-n2cccn2)cc1	–	–	inactive	–
Cc1cc(NC(=O)CSc2ccc(F)cc2)no1	-13.1% (inactive)	–	–	–
N#Cc1c(NC(=O)c2ccc(Cn3cc(Br)cn3)o2)sc2c1CCCCC2	–	0.806	inactive	–
CC(C)CN(CC(C)C)S(=O)(=O)N1CCC(C(=O)NCc2ccco2)CC1	2.25% (inactive)	-10.2	–	–
CC(=O)C(Sc1ccc2nnc(-c3ccncc3)n2n1)C(C)=O	10.9% (inactive)	11	–	–
O=c1cc(-c2ccc3c(c2)OCCO3)oc2ccc(Cl)cc12	5.34% (inactive)	12.3	–	–
COc1ccccc1C1=Nn2c(COc3ccccc3)nnc2SC1	8.35% (inactive)	23.6	–	–

— PubChem BioAssay AID2685 (National Center for Advancing Translational Sciences (NCATS), 2010)
